Assay outcomes as filed in PubChem.
Rows were chosen to be rich in hits. Some 19% of all compounds tested hit in one or more screens of this group.
HT1080-NT tox – qHTS for induction of synthetic lethality in tumor cells producing 2HG: qHTS for the HT-1080-NT fibrosarcoma cell line; HT-1080-NT fibrosarcoma viability, CellTiter-Glo ATP luminescence, 48 h; Potency, µM (top dose mostly 46.1 µM), for inactives: top-dose activity, negative = less viability, hits mostly cytotoxic; 1.6% of 360,000 active;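 also: NT is the 2HG producing partner of a matched IDH1 knockdown line; 0% = DMSO-treated cells and -100% = media-only wells without cells; nearly all actives have a fitted effect of over 55% in size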
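Luminescent CellTiter-Glo readout after 48 hours of compound exposure at 37 degrees C defined viability of HT-1080-NT cells. Activity was normalized to DMSO wells and cell-free media wells; concentration-response curves were fitted and assigned curve classes.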
TDP1 cell noCPT – qHTS for Inhibitors of human tyrosyl-DNA phosphodiesterase 1 (TDP1): qHTS in cells in absence of CPT; DT40 Tdp1-/- hTDP1 cells, no CPT, ATP luminescence, 48 h; Potency, µM (series often up to 46.2 µM), for the others: top-dose activity change, negative = growth inhibition, usual class: inhibitors; 15% of 420,000 active; AID 686978, 2013; also: nearly all actives have a fitted effect of over 55% in size
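No-CPT arm: Tdp1-/-;hTDP1 DT40 cells (400/well) plus compounds, incubated ≥48 hr at 37 °C. Readout CellTiter-Glo luminescence.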
TDP1 cell CPT – qHTS for Inhibitors of human tyrosyl-DNA phosphodiesterase 1 (TDP1): qHTS in cells in presence of CPT | chicken DT40 Tdp1-/-;hTDP1 cells + 20 nM CPT, ATP luminescence, 48 h | Potency, µM (highest dose often 46.2 µM), inactives show at the top dose activity change, negative = growth inhibition, hits mostly inhibitors | 12% of 420,000 active | AID 686979, 2013; also: nearly all actives have a fitted effect of over 55% in size
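Chicken DT40 Tdp1-/- cells stably complemented with human TDP1 were seeded at 400 cells/well in medium containing 20 nM camptothecin, exposed to pin-transferred compounds, and grown at 37 °C for at least 48 hr. Viability was read as ATP luminescence.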
KB-3-1 tox – qHTS assay for MDR1-selective chemotherapeutics: Primary screen using the parental adenocarcinoma cell KB-3-1 | KB-3-1 viability, CellTiter-Glo ATP luminescence, 72 h | Potency, µM (doses to about 46.1 µM), usual class: cytotoxic | 1.4% of 400,000 active | AID 1347075, 2019; also: nearly all actives have a fitted effect of over 60% in size
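Using CellTiter-Glo luminescence, growth of non-resistant KB-3-1 adenocarcinoma cells is assessed 72 h after pin-tool compound addition at 37 °C. Normalized responses across the concentration series yield fitted curves.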
KB-V1 cytotox – qHTS assay for MDR1-selective chemotherapeutics: Primary screen using the drug-selected MDR subline cells KB-V1 | KB-V1 MDR cells viability, CellTiter-Glo, 72 h | Potency, µM (titrated, usually from 46.1 µM), usual class: cytotoxic | 3.4% of 400,000 active; also: nearly all actives have a fitted effect of over 60% in size
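Readout: CellTiter-Glo luminescence, 10 min after addition. Cells: KB-V1 MDR subline, 72 h at 37 degrees C with compound. Analysis: corrected, normalized data fitted to concentration-effect curves.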
HT1080 IDH1KD tx – qHTS for induction of synthetic lethality in tumor cells producing 2HG: qHTS for the HT-1080-IDH1KD cell line. HT-1080 IDH1 knockdown viability, ATP luminescence, 48 h. Potency, µM (top dose mostly 46.1 µM), without a hit: at the top dose activity, negative = toxicity, actives largely listed as cytotoxic. 2% of 360,000 active. AID 686971, 2013;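 also: 0% = DMSO wells and -100% = cell-free medium wells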
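IDH1KD HT-1080 cells, 750/well, RPMI + 5% FBS; compound pinned after 2 h settling; 48 h, 37 °C; CellTiter-Glo luminescence; % activity normalised to DMSO and no-cell wells; curves fitted, classed by r2 and efficacy.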
An asterisk follows results filed as active; i = inactive; u = inconclusive; x = no result shown; ! = a repeat was not active; [ ] = dose if it differs, or a comment. Calls follow the shape of the dose curve; as a rule, active = well fitted curve in the direction sought with a large enough effect; inconclusive = small, poorly fitted or top-dose-only effect, or another doubt; inactive = no such curve, though single readings can be large; an effect the other way counts as inactive or inconclusive. Unless noted, % is scaled to controls: 0 for no effect and ±100 for the full control effect; potency is read from the fitted curve at half-maximal effect.

SMILES | HT1080-NT tox | TDP1 cell noCPT | TDP1 cell CPT | KB-3-1 tox | KB-V1 cytotox | HT1080 IDH1KD tx
CCN(CC)c1ccc(N=Cc2c(O)n(-c3ccccc3C)c(=O)[nH]c2=O)cc1 | u | u | 23µM* | i | i | u
CCCc1nc2ccccc2c(=O)n1-c1ccccc1OC | 4% | 21µM* | u | i | i | 3%
CCOc1cc(/C=C2/C(=O)NC(=O)N(c3ccc(CC)cc3)C2=O)ccc1OC(=O)c1cccs1 | -5% | 29µM* | -7% | i | i | 3%
O=c1c2ccccc2nc(/C=C/c2ccccc2O)n1-c1ccc(Br)cc1 | x | 16µM* | u | x | x | x
Cc1sc2ncnc(N3CCC(C(=O)Nc4ccc(C#N)c(Cl)c4)CC3)c2c1C | u | u | 18µM* | i | i | u
Cc1cc(-c2cc(C)c(N)c(C)c2)cc(C)c1N | 6% | -14% | -5% | i | i | -2%
CN(CC=CCN(C)P(=S)(N1CC1)N1CC1)P(=S)(N1CC1)N1CC1 | -1% | 1.8µM* | 1.6µM* | i | i | -11%
COc1ccc(NC(=O)CN2C3CCC2CC(O)(c2cccnc2)C3)cc1OC (stereo unspecified) | -2% | -17% | -11% | i | i | -4%
CCCCc1nc2ccccc2c(=O)n1-c1ccccc1O | -12% | u | u | i | i | -3%
CCCCP(=O)(O)c1ccccc1 | -4% | 0% | 4% | i | i | -2%
O=C(Cn1c(=O)nc(-c2ccccc2)c2cc(Cl)ccc21)NCc1ccccc1 | x | 16µM* | 7.3µM* | x | x | x
COc1ccccc1-n1c(O)c(/C=N/NC(=S)Nc2ccccc2)c(=O)[nH]c1=S | 3% | u | -6% | i | i | -5%
COc1ccc2c(c1)CCc1c(C(=O)Nc3c(C)nn(Cc4ccccc4C)c3C)noc1-2 | x | 10µM* | 23µM* | i | i | x
COc1cc(C#Cc2c(-c3cncn3C)n(C)c3ccc(-c4cnc(N5CCOCC5)nc4)cc23)cc(OC)c1 | -10% | 12µM* | 16µM* | i | i | -5%
O=C(O)[C@@H]1C[C@H]2C[C@@H](CP(=O)(O)O)CC[C@H]2CN1 | x | -12% | 12% | x | x | x
Cn1cc(C(O)CN2CCCCC2)c2ccccc21 (stereo unspecified) | 0% | -13% | 3% | i | i | -1%
Clc1cccc(C2NCc3ccccc3-n3cccc32)c1 (stereo unspecified) | 8% | u | u | i | i | 1%
COC12C(COC(N)=O)C3=C(C(=O)C(C)=C(N)C3=O)N1CC1C2N1C (stereo unspecified) | u | 0.065µM* | 0.052µM* | u | u | u
O=C1C(Cl)=CC(=Nc2ccc(O)cc2)C=C1Cl | -9%[9.24 µM] | 2.6µM* | 1.3µM* | u | i | -1%
Cc1ccc(-c2noc(=O)n2CC(=O)Nc2ccc(S(=O)(=O)NC3CC3)cc2)cc1 | u | u | u | i | i | u
CSc1nc(N2CCN(C)CC2)c2ccccc2n1 | -15% | 4% | 11% | i | i | -5%
CCCCOc1nc2ccccc2c(=O)n1-c1ccccc1 | 13% | u | u | i | 16µM* | 9%
N#Cc1ccc(NC(=O)CN2C(=O)NC3(CCCC3)C2=O)cc1Cl | 2% | u | -3% | i | i | 2%
COc1cccc(CNCCc2ccccc2)c1OC | -6% | -20% | 4% | i | i | -3%
CC(C)[C@H](N)C(=O)OCC(CO)OCn1cnc2c(=O)[nH]c(N)nc21 (stereo partly specified) | x | 11µM* | 13µM* | x | x | x
SMILES | HT1080-NT tox | TDP1 cell noCPT | TDP1 cell CPT | KB-3-1 tox | KB-V1 cytotox | HT1080 IDH1KD tx
CCC(c1nnnn1Cc1ccccc1)N1CCC(n2c(=O)[nH]c3ccccc32)CC1 (stereo unspecified) | 26µM* | 4.6µM* | 5.8µM* | i | u | u
COCCO[C@H]1CCC2C3CC=C4C[C@@H](O)CC[C@]4(C)C3CC[C@@]21C (stereo partly specified) | 14% | u | u | i | i | -1%
Cc1ccc(-n2nc(C)c3c2NC(=O)CSC3c2ccc(O)cc2)cc1Cl (stereo unspecified) | x | u | -26% | 23µM* | i | x
O=[N+]([O-])c1ccccc1 | x | 10% | 7% | x | x | x
O=Nc1c(O)c2ccccc2c2ccccc12 | 6.5µM* | 3.3µM* | 1.8µM* | 4.6µM* | 16µM* | 2.9µM*
CCCSc1nc2ccccc2c(=O)n1-c1ccccc1OC | x | 21µM* | u | x | x | x
CCc1ccc(-n2nc(C)c3c2NC(=O)CSC3c2ccccc2C)cc1 (stereo unspecified) | x | 18µM* | u | i | i | x
CC(C)(C)P(=O)(N1CCOCC1)N1CCOCC1 | 7% | 9% | 25% | i | u | 1%
CCC1(C2=NCCN2)Cc2ccccc2O1 (stereo unspecified) | -3% | 4.7µM*! | 4.7µM*! | i | i | 4%
COc1ccc2nc(-c3ccc(CN4CCC(n5c(=O)[nH]c6ccccc65)CC4)cc3)c(-c3ccccc3)nc2c1 | u | 15µM* | 18µM* | u | u | u
COc1cc(/C=C(/C)[N+](=O)[O-])ccc1OCc1ccccc1Cl | 8.2µM* | 2.9µM* | 3.3µM* | u | u | 5.8µM*
O=C(OCCN1CCCCC1)C(O)(c1ccccc1)c1ccccc1 | x | -1% | 7% | x | x | x
N#Cc1cc2c(nc1SCC(=O)Nc1cc(Cl)ccc1Cl)C1CCN2CC1 | u | u | 18µM* | u | 4.1µM* | u
Cc1ccc(C(=O)Nc2cnn(-c3ccc(C(=O)N(C)Cc4n[nH]c5c4CCCC5)cc3)c2)c(C)c1 | x | u | 15%[9.04 µM] | x | x | x
CCCN(CCC)c1c([N+](=O)[O-])cc(C(F)(F)F)cc1[N+](=O)[O-] | x | 0% | -6% | x | x | x
O=C1NC(=O)N(Cc2ccccc2)C(=O)C1Cc1ccccc1 (stereo unspecified) | 1% | 8.2µM* | -20% | i | i | 8%
